Source: PubChem BioAssay AID1159580 (chemical genetic matrix, 2015)
Hit rate of the full screen: of about 5,500 compounds, about 2,000 (36%) were called active. About 18% were inconclusive and are not listed. Cut-off read from the data, not from the text of the source: active = normalized growth mostly below about 0.91 (no sharp cut-off); inconclusive = no clear call, values can overlap the other calls; inactive = mostly above about 0.92. Some of the results follow.

Experiment: chemical genetic growth profiling, strain panel (AID 1159580);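 note: tested at 20 µM; growth read once vehicle control cultures reached saturation at 30 °C; 1 = growth at the plate median or of vehicle wells; lower values mean less growth of the strain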
Settings: growth OD

Measured: normalized growth

O=c1c(-c2ccccc2)coc2cc(O)cc(O)c12
active: S. cerevisiae deletion strains, locus YAL013W, strain DEP1, hits give low values 0.837 | S. cerevisiae deletion strains, locus YBR229C, strain ROT2, hits give low values 0.853 | S. cerevisiae deletion strains, locus YCL029C, strain bik1, hits give low values 0.636 | S. cerevisiae deletion strains, locus YDL035C, strain GPR1, hits give low values 0.825 | S. cerevisiae deletion strains, locus YDL074C, strain BRE1, hits give low values 0.564 | S. cerevisiae deletion strains, locus YDL101C, strain DUN1, hits give low values 0.494 | S. cerevisiae deletion strains, locus YDL185W, strain tfp1, hits give low values 0.332 | S. cerevisiae deletion strains, locus YDL192W, strain arf1, hits give low values 0.781 | S. cerevisiae deletion strains, locus YDR101C, strain arx1, hits give low values 0.758 | S. cerevisiae deletion strains, locus YDR137W, strain rgp1, hits give low values 0.821 | S. cerevisiae deletion strains, locus YDR162C, strain NBP2, hits give low values 0.826 | S. cerevisiae deletion strains, locus YDR318W, strain mcm21, hits give low values 0.819 | S. cerevisiae deletion strains, locus YDR388W, hits give low values 0.879 | S. cerevisiae deletion strains, locus YDR502C, strain sam2, hits give low values 0.793 | S. cerevisiae deletion strains, locus YER110C, hits give low values 0.84 | S. cerevisiae deletion strains, locus YER155C, strain BEM2, hits give low values 0.769 | S. cerevisiae deletion strains, locus YGL078C, strain dbp3, hits give low values 0.822 | S. cerevisiae deletion strains, locus YGL086W, strain mad1, hits give low values 0.786 | S. cerevisiae deletion strains, locus YGL248W, strain PDE1, hits give low values 0.744 | S. cerevisiae deletion strains, locus YGR135W, strain pre9, hits give low values 0.727 | S. cerevisiae deletion strains, locus YGR229C, strain SMI1, hits give low values 0.613 | S. cerevisiae deletion strains, locus YGR252W, strain gcn5, hits give low values 0.648 | S. cerevisiae deletion strains, locus YHR030C, strain SLT2, hits give low values 0.879 | S. cerevisiae deletion strains, locus YHR079C, strain IRE1 (second series), hits give low values 0.739 | S. cerevisiae deletion strains, locus YHR129C, strain ARP1, hits give low values 0.795 | S. cerevisiae deletion strains, locus YHR200W, strain rpn10, hits give low values 0.84 | S. cerevisiae deletion strains, locus YIL066C, strain RNR3, hits give low values 0.817 | S. cerevisiae deletion strains, locus YIL125W, strain kgd1, hits give low values 0.755 | S. cerevisiae deletion strains, locus YIR030C, strain dcg1, hits give low values 0.884 | S. cerevisiae deletion strains, locus YJL095W, strain BCK1, hits give low values 0.447 | S. cerevisiae deletion strains, locus YJL134W, strain LCB3, hits give low values 0.924 | S. cerevisiae deletion strains, locus YJL187C, strain SWE1 (second series), hits give low values 0.394 | S. cerevisiae deletion strains, locus YJR043C, strain POL32, hits give low values 0.709 | S. cerevisiae deletion strains, locus YKL009W, strain mrt4, hits give low values 0.859 | S. cerevisiae deletion strains, locus YKL085W, strain MDH1 (second series), hits give low values 0.799 | S. cerevisiae deletion strains, locus YKL085W, strain MDH1, hits give low values 0.799 | S. cerevisiae deletion strains, locus YKR001C, strain vps1, hits give low values 0.567 | S. cerevisiae deletion strains, locus YLR039C, strain RIC1, hits give low values 0.506 | S. cerevisiae deletion strains, locus YLR058C, strain SHM2, hits give low values 0.311 | S. cerevisiae deletion strains, locus YLR268W, strain sec22, hits give low values 0.789 | S. cerevisiae deletion strains, locus YLR371W, strain rom2, hits give low values 0.715 | S. cerevisiae deletion strains, locus YLR418C, strain cdc73, hits give low values 0.534 | S. cerevisiae deletion strains, locus YML016C, strain PPZ1, hits give low values 0.829 | S. cerevisiae deletion strains, locus YML032C, strain rad52, hits give low values 0.746 | S. cerevisiae deletion strains, locus YML124C, strain tub3, hits give low values 0.885 | S. cerevisiae deletion strains, locus YMR058W, strain fet3, hits give low values 0.682 | S. cerevisiae deletion strains, locus YMR223W, strain ubp8, hits give low values 0.783 | S. cerevisiae deletion strains, locus YMR263W, strain SAP30, hits give low values 0.774 | S. cerevisiae deletion strains, locus YMR307W, strain GAS1, hits give low values 0.57 | S. cerevisiae deletion strains, locus YNL067W, strain RPL9B, hits give low values 0.842 | S. cerevisiae deletion strains, locus YNL233W, strain BNI4, hits give low values 0.792 | S. cerevisiae deletion strains, locus YNL250W, strain rad50, hits give low values 0.824 | S. cerevisiae deletion strains, locus YNL271C, strain bni1, hits give low values 0.646 | S. cerevisiae deletion strains, locus YNL298W, strain CLA4, hits give low values 0.766 | S. cerevisiae deletion strains, locus YNL307C, strain MCK1, hits give low values 0.714 | S. cerevisiae deletion strains, locus YNR052C, strain pop2, hits give low values 0.65 | S. cerevisiae deletion strains, locus YOL147C, strain pex11, hits give low values 0.588 | S. cerevisiae deletion strains, locus YOR061W, strain CKA2, hits give low values 0.869 | S. cerevisiae deletion strains, locus YOR069W, strain VPS5, hits give low values 0.848 | S. cerevisiae deletion strains, locus YOR136W, strain idh2, hits give low values 0.905 | S. cerevisiae deletion strains, locus YOR144C, strain elg1, hits give low values 0.686 | S. cerevisiae deletion strains, locus YOR184W, strain ser1, hits give low values 0.669 | S. cerevisiae deletion strains, locus YPL055C, strain LGE1, hits give low values 0.744 | S. cerevisiae deletion strains, locus YPL241C, strain CIN2, hits give low values 0.911 | S. cerevisiae deletion strains, locus YPR163C, strain tif3, hits give low values 0.643 | S. cerevisiae deletion strains, locus YPR167C, strain met16, hits give low values 0.815 | S. cerevisiae deletion strains, strain wtn01, hits give low values 0.767 | S. cerevisiae strains, strain wild type, hits give low values 0.772
inactive: S. cerevisiae deletion strains, locus YAL021C, strain ccr4, hits give low values 0.977 | S. cerevisiae deletion strains, locus YAL026C, strain drs2, hits give low values 0.927 | S. cerevisiae deletion strains, locus YAL030W, strain snc1, hits give low values 0.99 | S. cerevisiae deletion strains, locus YBL061C, strain skt5, hits give low values 0.978 | S. cerevisiae deletion strains, locus YBR009C, strain hhf1, hits give low values 0.946 | S. cerevisiae deletion strains, locus YBR021W, strain FUR4, hits give low values 0.859 | S. cerevisiae deletion strains, locus YBR023C, strain chs3, hits give low values 0.967 | S. cerevisiae deletion strains, locus YBR171W, strain sec66, hits give low values 1.01 | S. cerevisiae deletion strains, locus YBR231C, strain swc5, hits give low values 0.965 | S. cerevisiae deletion strains, locus YBR279W, strain paf1, hits give low values 1 | S. cerevisiae deletion strains, locus YCL011C, strain gbp2, hits give low values 0.969 | S. cerevisiae deletion strains, locus YCL016C, strain dcc1, hits give low values 0.983 | S. cerevisiae deletion strains, locus YCL061C, strain MRC1, hits give low values 0.961 | S. cerevisiae deletion strains, locus YCL069W, strain vba3, hits give low values 1 | S. cerevisiae deletion strains, locus YCR088W, strain abp1, hits give low values 1.01 | S. cerevisiae deletion strains, locus YDL005C, strain med2, hits give low values 1.04 | S. cerevisiae deletion strains, locus YDL040C, strain nat1, hits give low values 1.01 | S. cerevisiae deletion strains, locus YDR001C, strain nth1, hits give low values 1.01 | S. cerevisiae deletion strains, locus YDR069C, strain doa4, hits give low values 0.903 | S. cerevisiae deletion strains, locus YDR159W, strain sac3, hits give low values 1.08 | S. cerevisiae deletion strains, locus YDR195W, strain ref2 1.03 | S. cerevisiae deletion strains, locus YDR297W, strain sur2, hits give low values 0.977 | S. cerevisiae deletion strains, locus YDR334W, strain swr1, hits give low values 0.995 | S. cerevisiae deletion strains, locus YDR335W, strain msn5, hits give low values 0.993 | S. cerevisiae deletion strains, locus YDR392W, strain spt3, hits give low values 0.913 | S. cerevisiae deletion strains, locus YEL003W, strain gim4, hits give low values 0.971 | S. cerevisiae deletion strains, locus YEL037C, strain rad23, hits give low values 0.981 | S. cerevisiae deletion strains, locus YEL061C, strain CIN8 (second series), hits give low values 1.02 | S. cerevisiae deletion strains, locus YER015W, strain faa2, hits give low values 0.979 | S. cerevisiae deletion strains, locus YER016W, strain bim1, hits give low values 1.01 | S. cerevisiae deletion strains, locus YER111C, strain swi4, hits give low values 0.963 | S. cerevisiae deletion strains, locus YER155C, strain BEM2 (second series), hits give low values 0.982 | S. cerevisiae deletion strains, locus YER167W, strain BCK2, hits give low values 0.911 | S. cerevisiae deletion strains, locus YFR010W, strain ubp6, hits give low values 0.937 | S. cerevisiae deletion strains, locus YGL167C, strain pmr1, hits give low values 1.01 | S. cerevisiae deletion strains, locus YGL173C, strain kem1, hits give low values 0.991 | S. cerevisiae deletion strains, locus YGL227W, strain vid30, hits give low values 1.02 | S. cerevisiae deletion strains, locus YGL240W, strain doc1, hits give low values 0.935 | S. cerevisiae deletion strains, locus YGL253W, strain hxk2, hits give low values 0.972 | S. cerevisiae deletion strains, locus YHR013C, strain ard1, hits give low values 0.992 | S. cerevisiae deletion strains, locus YHR027C, strain rpn1, hits give low values 0.998 | S. cerevisiae deletion strains, locus YHR094C, strain hxt1, hits give low values 0.936 | S. cerevisiae deletion strains, locus YHR142W, strain chs7, hits give low values 0.946 | S. cerevisiae deletion strains, locus YIL073C, strain SPO22, hits give low values 0.76 | S. cerevisiae deletion strains, locus YJL092W, strain hpr5, hits give low values 0.993 | S. cerevisiae deletion strains, locus YJL095W, strain BCK1 (second series), hits give low values 0.996 | S. cerevisiae deletion strains, locus YJL115W, strain asf1, hits give low values 1.02 | S. cerevisiae deletion strains, locus YJL129C, strain trk1, hits give low values 1 | S. cerevisiae deletion strains, locus YJL154C, strain vps35, hits give low values 1.02 | S. cerevisiae deletion strains, locus YJL164C, strain tpk1, hits give low values 0.934 | S. cerevisiae deletion strains, locus YJL166W, strain qcr8, hits give low values 0.966 | S. cerevisiae deletion strains, locus YJL168C, strain set2, hits give low values 0.973 | S. cerevisiae deletion strains, locus YJL187C, strain SWE1, hits give low values 0.992 | S. cerevisiae deletion strains, locus YJR075W, strain HOC1, hits give low values 0.884 | S. cerevisiae deletion strains, locus YKL068W, hits give low values 0.951 | S. cerevisiae deletion strains, locus YKL160W, strain elf1, hits give low values 0.974 | S. cerevisiae deletion strains, locus YKL190W, strain CNB1, hits give low values 0.929 | S. cerevisiae deletion strains, locus YKR026C, strain gcn3, hits give low values 1 | S. cerevisiae deletion strains, locus YKR091W, strain srl3, hits give low values 1.01 | S. cerevisiae deletion strains, locus YLL001W, strain dnm1, hits give low values 0.965 | S. cerevisiae deletion strains, locus YLL026W, hits give low values 1 | S. cerevisiae deletion strains, locus YLL041C, strain sdh2, hits give low values 1.01 | S. cerevisiae deletion strains, locus YLR027C, strain aat2, hits give low values 1 | S. cerevisiae deletion strains, locus YLR102C, strain apc9, hits give low values 0.953 | S. cerevisiae deletion strains, locus YLR221C, strain rsa3, hits give low values 0.923 | S. cerevisiae deletion strains, locus YLR258W, strain gsy2, hits give low values 0.982 | S. cerevisiae deletion strains, locus YLR262C, strain YPT6 (second series), hits give low values 0.915 | S. cerevisiae deletion strains, locus YLR262C, strain YPT6, hits give low values 0.606 | S. cerevisiae deletion strains, locus YLR320W, strain mms22, hits give low values 0.98 | S. cerevisiae deletion strains, locus YLR342W, strain FKS1, hits give low values 0.976 | S. cerevisiae deletion strains, locus YLR357W, strain rsc2, hits give low values 0.881 | S. cerevisiae deletion strains, locus YLR370C, strain arc18, hits give low values 1.01 | S. cerevisiae deletion strains, locus YLR384C, strain iki3, hits give low values 1.02 | S. cerevisiae deletion strains, locus YML120C, strain ndi1, hits give low values 0.963 | S. cerevisiae deletion strains, locus YMR078C, strain ctf18, hits give low values 0.964 | S. cerevisiae deletion strains, locus YMR125W, strain sto1, hits give low values 0.997 | S. cerevisiae deletion strains, locus YMR129W, hits give low values 1.02 | S. cerevisiae deletion strains, locus YMR205C, strain PFK2, hits give low values 1.02 | S. cerevisiae deletion strains, locus YMR231W, strain pep5, hits give low values 1 | S. cerevisiae deletion strains, locus YNL071W, strain lat1, hits give low values 1.01 | S. cerevisiae deletion strains, locus YNL209W, strain ssb2, hits give low values 0.936 | S. cerevisiae deletion strains, locus YNL248C, strain rpa49, hits give low values 0.989 | S. cerevisiae deletion strains, locus YNL322C, strain KRE1 (second series), hits give low values 1.01 | S. cerevisiae deletion strains, locus YNR049C, strain mso1, hits give low values 1.01 | S. cerevisiae deletion strains, locus YOL012C, strain htz1 0.305 | S. cerevisiae deletion strains, locus YOR001W, strain rrp6, hits give low values 0.964 | S. cerevisiae deletion strains, locus YOR070C, strain gyp1, hits give low values 1.01 | S. cerevisiae deletion strains, locus YOR080W, strain dia2, hits give low values 1 | S. cerevisiae deletion strains, locus YOR083W, strain WHI5, hits give low values 0.938 | S. cerevisiae deletion strains, locus YOR106W, strain vam3, hits give low values 0.924 | S. cerevisiae deletion strains, locus YOR265W, strain rbl2, hits give low values 1.01 | S. cerevisiae deletion strains, locus YOR270C, strain vph1, hits give low values 0.912 | S. cerevisiae deletion strains, locus YOR290C, strain snf2, hits give low values 0.886 | S. cerevisiae deletion strains, locus YOR316C, strain cot1, hits give low values 0.979 | S. cerevisiae deletion strains, locus YPL051W, strain arl3, hits give low values 0.947 | S. cerevisiae deletion strains, locus YPL078C, strain atp4, hits give low values 0.967 | S. cerevisiae deletion strains, locus YPL106C, strain sse1, hits give low values 1.03 | S. cerevisiae deletion strains, locus YPL240C, strain hsp82, hits give low values 0.996 | S. cerevisiae deletion strains, locus YPR119W, strain clb2, hits give low values 0.992 | S. cerevisiae deletion strains, locus YPR141C, strain kar3, hits give low values 0.99
